Records with an inconclusive call do not appear. Active and inactive are the calls of the source. Calls come from the whole dose curve; as a rule, active = well fitted cell-killing curve with a large enough effect; inconclusive = small, poorly fitted or top-dose-only effect; inactive = flat fitted curve, though single readings scatter.

The nature of this assay: PC3M Cytotoxicity Assay for Compounds that Inhibit the Perinuclear Compartment: Chemistry Optimization Followup. As to conditions: PC3M-GFP viability, ATPLite luminescence, 24 h; series mostly up to 46.1 µM. The text has this: The perinucleolar compartment (PNC) is a non-membrane-bound nuclear subdomain that is associated with but structurally distinct from the nucleolus. The PNC is a heritable trait, in which the number of PNCs per cell in daughter cells often mimics that of their mother cells. The PNC is heterogeneous in shape, is stable through interphase, disassembles during mitosis, and reassembles in early G1. The PNC is concentrated with newly synthesized RNA polymerase III (pol III) RNAs (MRP RNA, RNAse P H1 RNA, hY RNAs[hY1, 2, 5], Alu RNA, and SRP [7SL] RNA) and RNA binding proteins (nucleolin, PTB, CUG-BP, KSRP, Raver1, Raver2, and Rod). […] Extensive in vitro studies have shown that the PNC is unique to tumor cells and preferentially forms in tumor cells derived from solid tissues. Examination of cancer cell lines from various origins and malignant capacities has shown that PNC prevalence correlates with the malignancy of tumors and has the potential to be developed as a pan-cancer prognostic marker. […] Although the PNC is associated with a DNA locus and a handful of components have been identified, much remains to be investigated regarding the structure and function of the PNC and its mechanistic link to cancer. We have previously shown that PNC prevalence reduction is a valid strategy to identify compounds that can be used to study the structure and function of the PNC. It is necessary, however, to create a screening platform that is able to test a large number of compounds in an automated fashion. Here we report the development and robustness of an automated whole-cell phenotypic image-based screening assay that is capable of identifying such compounds. We conducted a followup assay to measure the effect of the lead candidates on cell health by measuring ATP levels (ATPLite). The highly metastatic PC3M-GFP reporter cell line was used in this study. NIH Chemical Genomics Center [NCGC] NIH Molecular Libraries Probe Centers Network [MLPCN] MLPCN Grant: MH082371-01A2 Assay Submitter (PI): Sui Huang, Northwestern University, Feinberg School of Medicine, Cell and Molecular Biology, Chicago, Illinois.
1. Cells at a density of 75-90% confluency in T175 flasks were harvested using 7 ml TrypLE Express cell dissociation reagent. After dissociation (5 minutes room temperature incubation) 10 ml of complete media was added to the TrypLE/cell suspension. The liquid was transferred to a 50 ml Conical tube and cells were pelleted at 1000 RPM for 5 min. Supernatant was removed and cells were resuspended to a final density of 150-200 cells/ul in complete media. 2. Cells were plated in 5 ul volume (2000 cells/well) into 1536 well White solid bottom plates and allowed to recover and adhere at 37 C in a humidified 5% CO2 incubator for 4 hours. 3. After 4 hour incubation, compound libraries (23 nl of […] in columns 5-48) were transferred to the plates in duplicate using a 1536 well pintool. Camptothecin positive control (59 uM final) was added to column 2 and 1:3 dilutions of camptothecin was added to column 3. DMSO negative controls were present in columns 1 and 4. 4. After a 24 hour incubation in the 37 C incubator, all wells were treated with 3 ul of ATPLite reagent using a multidrop combi dispenser (ThermoFisher). Bubbles that formed during dispensing were removed by spinning the plates for 1 minutre at 1500 RPM on a table top centrifuge. 5. Luminescencent signal was detected on a Viewlux CCD based imager (PerkinElmer) with a clear filter and a 30 second integration time. The PC3M cell line stably expressing the PTB-GFP was provided by Sui Huang of Northwestern University. The media and cell culture reagents were purchased from Invitrogen (Carlsbad, CA), ATPLite came from PerkinElmer.
As to `N=c1c2c(-c3ccccc3)c(-c3ccccc3)n(CCc3ccccc3)c2ncn1CCCCCO`, the Potency was 17.7 µM (active).

Regarding `COc1ccc(Cn2c(NC=N[C@H](C)[C@@H](O)c3ccccc3)c(C#N)c(-c3ccccc3)c2-c2ccccc2)cc1`, the Potency is 19.6 µM (active).

In the case of `CN(C)CCCn1cnc2c(c(-c3ccccc3)c(-c3ccccc3)n2Cc2ccccc2)c1=N`, the Potency is 25 µM (active).

`COc1ccc(Cn2c(-c3ccccc3)c(-c3ccccc3)c3c(=N)n(CC4CCCO4)cnc32)cc1` (stereo not given): the Potency is 19.9 µM (active).

With `N=c1c2c(-c3ccccc3)c(-c3ccccc3)n(CCc3ccccc3)c2ncn1CC1CCCO1` (stereo not given), the Potency is 11.2 µM (active).

`N=c1c2c(-c3ccccc3)c(-c3ccccc3)n(CCc3ccccc3)c2ncn1C1CCC(O)CC1` (stereo not given): the Potency was 17.7 µM (active).

As to `N=c1c2c(-c3ccccc3)c(-c3ccccc3)n(CCc3ccccc3)c2ncn1[C@H](CO)Cc1ccccc1`, the Potency is 19.9 µM (active).

For `CN(C(=O)c1cccs1)c1cccnc1`, the Potency result is “inactive”.

Consider `C[C@H]([C@@H](O)c1ccccc1)n1cnc2c(c(-c3ccccc3)c(-c3ccccc3)n2Cc2ccccc2)c1=N`, for which the Potency was 15.8 µM (active).

In the case of `COCCn1cnc2c(c(-c3ccccc3)c(-c3ccccc3)n2Cc2ccc(OC)cc2)c1=N`, the Potency was 17.7 µM (active).

Consider `COC(Cn1cnc2c(c(-c3ccccc3)c(-c3ccccc3)n2CCc2ccccc2)c1=N)OC`, for which the Potency is 17.7 µM (active).

As for `COCCn1cnc2c(c(-c3ccccc3)c(-c3ccccc3)n2CCc2ccccc2)c1=N`, the Potency is 15.8 µM (active).

As for `COc1ccc(Cn2c(-c3ccccc3)c(-c3ccccc3)c3c(=N)n(CCCCCO)cnc32)cc1`, the Potency was 15.8 µM (active).

Take `CN(C)CCCn1cnc2c(c(-c3ccccc3)c(-c3ccccc3)n2CCc2ccccc2)c1=N`: the Potency was 22.3 µM (active).

With `N=c1c2c(-c3ccccc3)c(-c3ccccc3)n(Cc3ccccc3)c2ncn1CC1CCCO1` (stereo not given), the Potency was 19.9 µM (active).

Take `CCOC(CCCn1cnc2c(c(-c3ccccc3)c(-c3ccccc3)n2CCc2ccccc2)c1=N)OCC`: the Potency is 22.3 µM (active).

Turning to `N=c1c2c(-c3ccccc3)c(-c3ccccc3)n(CCc3ccccc3)c2ncn1CCCO`, the Potency is 15.6 µM (active).

As for `CN(C)CCn1cnc2c(c(-c3ccccc3)c(-c3ccccc3)n2Cc2ccccc2)c1=N`, the Potency was 17.7 µM (active).

As to `CN(C)CCn1cnc2c(c(-c3ccccc3)c(-c3ccccc3)n2CCc2ccccc2)c1=N`, the Potency is 15.8 µM (active).

In the case of `COc1ccc(Cn2c(-c3ccccc3)c(-c3ccccc3)c3c(=N)n(CCCCO)cnc32)cc1`, the Potency is 12.5 µM (active).
